From PubChem BioAssay (EPA / NIEHS)
“And” between values parts separate entries of the source, which are not always exact repeats. Equal values may be shown once. Inconclusive results are not listed. More than one record can exist for a structure, and the calls need not agree. The source made the active and inactive calls. The calls were made as follows, unless noted: active = hit-call score of the fitted dose curve at least 0.9, where 1 is the maximum; inconclusive = response in the unintended direction; inactive = score below 0.9.

Experiments:
[1] = ATG_TAL_CIS: Attagene CIS-FACTORIAL HepG2 Assay for human TAL Basal Promoter (AID 2282966; active = hit-call score of the fitted dose curve at least 0.9, where 1 is the maximum; inactive = score below 0.9;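 also: background control endpoint measuring basal TAL promoter reporter mRNA not a specific factor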); details: HepG2 Attagene cis-factorial TAL promoter reporter; actives raise or lower the signal
In short: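 HepG2 cells were transiently transfected with promoter-driven multiplexed reporter units and dosed for 24 h. Reporter mRNA was measured by RT-PCR with capillary electrophoresis fluorescence; bidirectional fits used DMSO as baseline, serving as a background control.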

[2] = ATG_TGFb_CIS: Attagene CIS-FACTORIAL HepG2 Assay for human Transforming Growth Factor (TGF) (AID 2282967; active = hit-call score of the fitted dose curve at least 0.9, where 1 is the maximum; inactive = score below 0.9); details: HepG2 Attagene CIS TGFb reporter, mRNA transcription; actives raise or lower the signal
In short: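 Cells were dosed for 24 hours, after which total RNA was reverse-transcribed and reporter sequences amplified, labeled and sized by capillary electrophoresis. Activity was fitted in both directions against DMSO.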

[3] = ATG_VDRE_CIS: Attagene CIS-FACTORIAL HepG2 Assay for human Vitamin D Receptor Element (VDRE) (AID 2282968; active = hit-call score of the fitted dose curve at least 0.9, where 1 is the maximum; inactive = score below 0.9); details: HepG2 VDRE cis-reporter transcription, actives raise or lower the signal
In short: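 In transiently transfected HepG2 liver cells, gain or loss of reporter mRNA after 24 h exposure is scored relative to DMSO, using fluorescence detection by capillary electrophoresis of RT-PCR products.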

[4] = target: Nuclear receptor subfamily 1 group I member 3 (Homo sapiens) (UniProt Q14994); experiment: ATG_CAR_TRANS: Attagene TRANS-FACTORIAL HepG2 Assay for human Constitutive Androstane Receptor (CAR) (AID 2282969); details: HepG2 Attagene TRANS-FACTORIAL CAR reporter;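 also: activators raise reporter mRNA above DMSO so AC50 marks induction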
Chain of Nuclear receptor subfamily 1 group I member 3 (Homo sapiens) (Q14994 whole entry, looked up, the tested form may be a part): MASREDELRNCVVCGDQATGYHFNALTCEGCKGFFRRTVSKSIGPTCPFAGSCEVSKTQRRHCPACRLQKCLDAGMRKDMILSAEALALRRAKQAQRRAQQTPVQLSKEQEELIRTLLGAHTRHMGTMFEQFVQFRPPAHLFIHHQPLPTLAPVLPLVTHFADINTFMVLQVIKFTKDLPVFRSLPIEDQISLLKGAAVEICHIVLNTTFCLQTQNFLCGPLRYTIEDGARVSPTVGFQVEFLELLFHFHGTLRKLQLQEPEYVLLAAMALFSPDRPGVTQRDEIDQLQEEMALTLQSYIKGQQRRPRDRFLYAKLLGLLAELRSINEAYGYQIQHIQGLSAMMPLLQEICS
In short: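 Readout is reporter mRNA induction, quantified by fluorescent primer extension and capillary electrophoresis after RT-PCR. Cells were HepG2 transiently carrying chimeric NR-Gal4 constructs with GAL4-UAS reporters, treated for 24 h; activity scored upward from DMSO.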

[5] = target: Estrogen receptor (Homo sapiens) (UniProt P03372); experiment: ATG_ERa_TRANS: Attagene TRANS-FACTORIAL HepG2 Assay for human Estrogen Receptor alpha (ERa) (AID 2282970); details: HepG2 Attagene TRANS ERa GAL4 reporter, mRNA
Chain of Estrogen receptor (Homo sapiens) (P03372 whole entry, looked up, the tested form may be a part): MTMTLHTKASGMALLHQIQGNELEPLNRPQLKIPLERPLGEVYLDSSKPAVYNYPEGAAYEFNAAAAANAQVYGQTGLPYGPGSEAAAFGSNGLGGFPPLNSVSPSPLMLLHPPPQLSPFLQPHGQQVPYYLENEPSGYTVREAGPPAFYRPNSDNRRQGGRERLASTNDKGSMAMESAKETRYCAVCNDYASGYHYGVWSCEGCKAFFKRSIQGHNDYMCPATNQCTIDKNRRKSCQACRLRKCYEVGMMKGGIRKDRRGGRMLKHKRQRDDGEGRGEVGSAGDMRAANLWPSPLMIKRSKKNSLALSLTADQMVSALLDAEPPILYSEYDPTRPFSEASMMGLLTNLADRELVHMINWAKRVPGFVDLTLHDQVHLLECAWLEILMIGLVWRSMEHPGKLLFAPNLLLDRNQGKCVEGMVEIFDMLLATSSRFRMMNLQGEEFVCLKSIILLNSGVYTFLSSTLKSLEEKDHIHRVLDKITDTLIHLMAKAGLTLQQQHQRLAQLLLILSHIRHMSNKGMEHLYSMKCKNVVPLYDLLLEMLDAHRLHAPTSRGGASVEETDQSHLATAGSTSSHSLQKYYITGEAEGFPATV
In short: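 HepG2 cells transiently transfected with multiplexed GAL4-UAS reporter units; ERa activity read via exogenous chimeric NR-Gal4 protein. After 24 hour compound exposure, reporter mRNA measured by RT-PCR with 6-FAM labelling and capillary electrophoresis; gain-of-signal fitted relative to DMSO.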

[6] = target: Steroid hormone receptor ERR1 (Homo sapiens) (UniProt P11474); experiment: ATG_ERRa_TRANS: Attagene TRANS-FACTORIAL HepG2 Assay for human Estrogen-Related Receptor alpha (ERRa) (AID 2282971); details: HepG2 Attagene TRANS reporter, ERRa transactivation
Chain of Steroid hormone receptor ERR1 (Homo sapiens) (P11474 whole entry, looked up, the tested form may be a part): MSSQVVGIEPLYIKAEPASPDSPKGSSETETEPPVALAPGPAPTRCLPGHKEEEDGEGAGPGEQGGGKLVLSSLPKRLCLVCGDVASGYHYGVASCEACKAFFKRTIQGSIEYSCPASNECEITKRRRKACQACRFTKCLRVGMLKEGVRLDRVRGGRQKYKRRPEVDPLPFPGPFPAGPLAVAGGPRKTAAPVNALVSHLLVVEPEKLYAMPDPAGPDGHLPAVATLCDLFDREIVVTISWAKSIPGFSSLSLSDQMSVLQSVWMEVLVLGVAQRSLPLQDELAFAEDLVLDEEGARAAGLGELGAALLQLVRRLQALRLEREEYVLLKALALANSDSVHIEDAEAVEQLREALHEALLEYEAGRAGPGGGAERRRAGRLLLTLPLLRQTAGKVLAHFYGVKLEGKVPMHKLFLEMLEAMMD
In short: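 HepG2 cells transiently transfected with multiplexed GAL4-UAS reporter units reading chimeric ERRa-Gal4 activity; 24 h compound exposure. Reporter mRNA measured by RT-PCR, 6-FAM labelling, HpaI digest and capillary electrophoresis; gain of signal fitted versus DMSO baseline.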

[7] = target: X-box-binding protein 1 (Homo sapiens) (UniProt P17861); experiment: ATG_Xbp1_CIS: Attagene CIS-FACTORIAL HepG2 Assay for human X-box Binding Protein 1 (XBP1) (AID 2282972; active = hit-call score of the fitted dose curve at least 0.9, where 1 is the maximum; inactive = score below 0.9); details: HepG2 XBP1 cis-element reporter, Attagene multiplex; actives raise or lower the signal
Chain of X-box-binding protein 1 (Homo sapiens) (P17861 whole entry, looked up): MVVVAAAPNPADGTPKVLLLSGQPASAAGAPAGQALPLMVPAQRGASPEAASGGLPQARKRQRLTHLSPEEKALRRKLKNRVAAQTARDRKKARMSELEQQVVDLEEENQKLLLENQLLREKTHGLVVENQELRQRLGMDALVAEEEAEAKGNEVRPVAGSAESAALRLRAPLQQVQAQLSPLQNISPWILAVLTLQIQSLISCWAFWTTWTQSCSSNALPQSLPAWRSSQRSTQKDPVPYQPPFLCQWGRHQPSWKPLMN
In short: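 HepG2 cells transiently transfected with multiple cis-element reporter units report endogenous TF activity; 24 h exposure, then reporter mRNA measured by RT-PCR, 6-FAM labelling, HpaI digestion and capillary electrophoresis. Bidirectional fitting versus DMSO.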

[8] = ATG_M_19_TRANS: Attagene TRANS-FACTORIAL HepG2 Assay for M19 Transcription Factor (Internal Marker) (AID 2282974); details: HepG2 Attagene TRANS-FACTORIAL M19 internal marker reporter
In short: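 Background-control readout: after 24 h chemical exposure of transfected HepG2 carrying GAL4-driven reporter units, RNA was reverse-transcribed, amplified, fluorescently labeled and sized by capillary electrophoresis; gain-of-signal fit against DMSO.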

[9] = target: Glucocorticoid receptor (Homo sapiens) (UniProt P04150); experiment: ATG_GR_TRANS: Attagene TRANS-FACTORIAL HepG2 Assay for human Glucocorticoid Receptor (GR) (AID 2282978); details: HepG2 Attagene TRANS GR reporter, mRNA transcription;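 also: activators score as hits since higher reporter transcript over DMSO is fitted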
Chain of Glucocorticoid receptor (Homo sapiens) (P04150 whole entry, looked up, the tested form may be a part): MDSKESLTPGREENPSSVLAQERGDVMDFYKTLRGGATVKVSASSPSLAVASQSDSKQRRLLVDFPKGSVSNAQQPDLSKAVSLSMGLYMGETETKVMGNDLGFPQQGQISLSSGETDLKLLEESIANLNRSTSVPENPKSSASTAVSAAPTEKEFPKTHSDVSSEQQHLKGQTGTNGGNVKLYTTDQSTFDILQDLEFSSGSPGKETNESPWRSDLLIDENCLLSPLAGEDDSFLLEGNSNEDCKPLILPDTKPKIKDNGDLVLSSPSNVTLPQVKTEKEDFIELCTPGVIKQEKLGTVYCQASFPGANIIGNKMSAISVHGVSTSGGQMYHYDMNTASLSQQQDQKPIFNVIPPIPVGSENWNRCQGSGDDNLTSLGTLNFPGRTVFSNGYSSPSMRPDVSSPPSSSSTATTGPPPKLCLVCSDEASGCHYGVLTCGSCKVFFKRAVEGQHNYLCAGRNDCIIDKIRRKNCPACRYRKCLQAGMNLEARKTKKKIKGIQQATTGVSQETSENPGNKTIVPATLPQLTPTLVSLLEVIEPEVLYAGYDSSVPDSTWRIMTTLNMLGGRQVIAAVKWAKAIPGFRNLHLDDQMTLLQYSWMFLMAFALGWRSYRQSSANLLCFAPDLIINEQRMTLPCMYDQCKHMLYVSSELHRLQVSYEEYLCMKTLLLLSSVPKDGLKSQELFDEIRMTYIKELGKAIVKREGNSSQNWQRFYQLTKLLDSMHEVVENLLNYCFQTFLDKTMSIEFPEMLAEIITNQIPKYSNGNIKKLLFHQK
In short: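 Readout is reporter transcript from a chimeric GR-Gal4 acting on GAL4-UAS in transfected human HepG2 liver cells after 24 h exposure, quantified by RT-PCR and capillary electrophoresis. Activation fitted upward against DMSO.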

[10] = target: Bile acid receptor (Homo sapiens) (UniProt Q96RI1); experiment: ATG_FXR_TRANS: Attagene TRANS-FACTORIAL HepG2 Assay for Farnesoid X Receptor (FXR) (AID 2282979); details: HepG2 Attagene TRANS FXR-GAL4 reporter transcription;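 also: hits raise reporter mRNA above DMSO so AC50 marks FXR activation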
Chain of Bile acid receptor (Homo sapiens) (Q96RI1 whole entry, looked up, the tested form may be a part): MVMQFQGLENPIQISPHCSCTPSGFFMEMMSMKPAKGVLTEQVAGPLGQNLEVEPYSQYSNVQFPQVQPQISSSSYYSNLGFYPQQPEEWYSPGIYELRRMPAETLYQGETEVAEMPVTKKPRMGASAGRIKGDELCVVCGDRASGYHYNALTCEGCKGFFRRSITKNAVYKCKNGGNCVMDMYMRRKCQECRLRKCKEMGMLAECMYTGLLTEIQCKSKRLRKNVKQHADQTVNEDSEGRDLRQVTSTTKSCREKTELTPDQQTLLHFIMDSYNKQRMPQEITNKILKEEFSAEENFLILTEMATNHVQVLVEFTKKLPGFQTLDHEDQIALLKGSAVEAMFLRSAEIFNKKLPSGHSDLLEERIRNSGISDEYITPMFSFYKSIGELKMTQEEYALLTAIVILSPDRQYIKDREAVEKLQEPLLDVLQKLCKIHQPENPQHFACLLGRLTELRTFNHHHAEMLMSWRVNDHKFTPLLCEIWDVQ
In short: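 HepG2 cells transiently transfected with reporter constructs in which a chimeric FXR-GAL4 protein drives a GAL4-UAS reporter; 24 h compound exposure. Reporter mRNA measured by RT-PCR, FAM labelling, HpaI digestion and capillary electrophoresis; gain-of-signal versus DMSO.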

[11] = target: Oxysterols receptor LXR-alpha (Homo sapiens) (UniProt Q13133); experiment: ATG_LXRa_TRANS: Attagene TRANS-FACTORIAL HepG2 Assay for human Liver X Receptor alpha (LXRa) (AID 2282980); details: HepG2 Attagene TRANS reporter, LXRa transactivation
Chain of Oxysterols receptor LXR-alpha (Homo sapiens) (Q13133 whole entry, looked up, the tested form may be a part): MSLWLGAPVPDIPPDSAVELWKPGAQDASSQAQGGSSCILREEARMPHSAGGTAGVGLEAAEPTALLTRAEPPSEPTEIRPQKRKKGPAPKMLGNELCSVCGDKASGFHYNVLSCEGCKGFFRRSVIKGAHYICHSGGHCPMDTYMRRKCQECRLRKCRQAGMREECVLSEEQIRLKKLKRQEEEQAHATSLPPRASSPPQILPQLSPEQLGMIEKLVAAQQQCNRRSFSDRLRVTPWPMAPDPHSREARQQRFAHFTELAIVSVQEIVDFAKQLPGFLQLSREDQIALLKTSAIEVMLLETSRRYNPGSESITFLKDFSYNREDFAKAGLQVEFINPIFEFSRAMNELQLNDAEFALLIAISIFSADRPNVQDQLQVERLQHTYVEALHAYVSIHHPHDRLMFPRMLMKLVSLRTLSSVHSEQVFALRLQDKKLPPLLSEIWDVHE
In short: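 HepG2 cells were transiently transfected with multiplexed reporter units driven by chimeric LXRa–GAL4 fusion proteins, then dosed for 24 h. Reporter mRNA was quantified by RT-PCR, fluorescent labelling and capillary electrophoresis; gain of signal fitted against DMSO baseline.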

[12] = target: Oxysterols receptor LXR-beta (Homo sapiens) (UniProt P55055); experiment: ATG_LXRb_TRANS: Attagene TRANS-FACTORIAL HepG2 Assay for human Liver X Receptor beta (LXRb) (AID 2282981); details: HepG2 Attagene TRANS GAL4-LXRb reporter, mRNA
Chain of Oxysterols receptor LXR-beta (Homo sapiens) (P55055 whole entry, looked up, the tested form may be a part): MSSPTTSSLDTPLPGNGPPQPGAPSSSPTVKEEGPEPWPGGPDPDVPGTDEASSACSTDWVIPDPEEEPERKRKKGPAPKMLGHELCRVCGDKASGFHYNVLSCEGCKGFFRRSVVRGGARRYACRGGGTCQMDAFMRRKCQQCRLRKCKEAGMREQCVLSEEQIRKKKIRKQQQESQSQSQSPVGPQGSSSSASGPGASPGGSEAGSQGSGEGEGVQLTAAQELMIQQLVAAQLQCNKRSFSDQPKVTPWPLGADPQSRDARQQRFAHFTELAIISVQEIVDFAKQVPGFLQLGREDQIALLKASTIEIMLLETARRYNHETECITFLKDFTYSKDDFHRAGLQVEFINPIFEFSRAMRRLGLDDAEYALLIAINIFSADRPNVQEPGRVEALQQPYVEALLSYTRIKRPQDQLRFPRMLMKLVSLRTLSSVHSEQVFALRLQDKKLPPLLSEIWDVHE
In short: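 Cells: HepG2, transiently transfected with GAL4-UAS reporter units plus LXRb-Gal4 fusion. Treatment: 24 h. Detection: reporter mRNA by RT-PCR, 6-FAM labelling, HpaI digestion, capillary electrophoresis.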

[13] = ATG_M_06_TRANS: Attagene TRANS-FACTORIAL HepG2 Assay for M06 Transcription Factor (Internal Marker) (AID 2282983); details: HepG2 Attagene TRANS M06 internal marker reporter;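 also: reporter transcript level by RT-PCR then capillary electrophoresis fluorescence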
In short: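 HepG2 cells transiently transfected with multiplexed GAL4-UAS reporter transcription units; after 24 h compound exposure, reporter mRNA measured by RT-PCR, FAM-labelled primer extension, HpaI digestion and capillary electrophoresis. Gain-of-signal fitted versus DMSO baseline; background control readout.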

[14] = ATG_M_32_TRANS: Attagene TRANS-FACTORIAL HepG2 Assay for M32 Transcription Factor (Internal Marker) (AID 2282984); details: HepG2 Attagene TRANS M32 internal marker reporter
In short: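 Using transiently transfected HepG2 cells exposed to test chemicals for 24 h, reporter transcripts are converted to labelled cDNA fragments and quantified by capillary electrophoresis. DMSO defines the activity baseline.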

[15] = target: Transcriptional activator Myb (Homo sapiens) (UniProt P10242); experiment: ATG_Myb_CIS: Attagene CIS-FACTORIAL HepG2 Assay for human Myeloblastosis (Myb) Proto-Oncogene Transcription Factor (AID 2282986; active = hit-call score of the fitted dose curve at least 0.9, where 1 is the maximum; inactive = score below 0.9); details: HepG2 Attagene CIS-FACTORIAL Myb reporter transcription; actives raise or lower the signal
In short: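 Reporter mRNA is quantified by RT-PCR and capillary electrophoresis 24 h after dosing HepG2 cells transfected with cis-regulated reporter units, which track endogenous transcription factor activity. Gain and loss of signal are fitted versus DMSO baseline.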

[16] = ATG_GAL4_TRANS: Attagene TRANS-FACTORIAL HepG2 Assay for GAL4 (Internal Marker) (AID 2282976); details: HepG2 Attagene TRANS GAL4 internal marker reporter
In short: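 HepG2 cells transiently transfected with multiplexed GAL4-UAS reporter constructs were dosed for 24 h. Reporter mRNA was measured by RT-PCR, 6-FAM primer extension, HpaI digestion and capillary electrophoresis, and gain of signal was fitted relative to DMSO.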

[17] = target: Estrogen-related receptor gamma (Homo sapiens) (UniProt P62508); experiment: ATG_ERRg_TRANS: Attagene TRANS-FACTORIAL HepG2 Assay for human Estrogen-Related Receptor gamma (ERRg) (AID 2282977); details: HepG2 Attagene TRANS reporter, ERRg transactivation;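 also: hits increase reporter signal over DMSO so potencies reflect activators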
Chain of Estrogen-related receptor gamma (Homo sapiens) (P62508 whole entry, looked up, the tested form may be a part): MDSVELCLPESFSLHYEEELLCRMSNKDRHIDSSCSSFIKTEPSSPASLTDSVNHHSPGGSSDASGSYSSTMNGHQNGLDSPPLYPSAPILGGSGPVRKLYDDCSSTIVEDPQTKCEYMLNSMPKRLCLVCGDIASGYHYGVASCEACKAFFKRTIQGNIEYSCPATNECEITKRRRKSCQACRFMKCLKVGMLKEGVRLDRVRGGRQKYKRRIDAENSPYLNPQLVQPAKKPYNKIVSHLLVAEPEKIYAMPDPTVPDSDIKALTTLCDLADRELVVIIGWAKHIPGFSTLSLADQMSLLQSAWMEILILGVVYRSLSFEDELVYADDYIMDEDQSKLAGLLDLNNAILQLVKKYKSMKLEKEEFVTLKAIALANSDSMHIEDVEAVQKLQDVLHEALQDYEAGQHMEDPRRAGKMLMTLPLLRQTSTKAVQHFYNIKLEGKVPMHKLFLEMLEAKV
In short: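 HepG2 cells transiently transfected with multiplexed GAL4-UAS reporter units and chimeric NR-Gal4 constructs were exposed to test chemicals for 24 h. Reporter mRNA was measured by RT-PCR, 6-FAM primer extension, HpaI digestion and capillary electrophoresis; gain-of-signal versus DMSO.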

[18] = target: Hepatocyte nuclear factor 4-alpha (Homo sapiens) (UniProt P41235); experiment: ATG_HNF4a_TRANS: Attagene TRANS-FACTORIAL HepG2 Assay for human Hepatocyte Nuclear Factor 4 alpha (HNF4a) (AID 2282982); details: HepG2 HNF4a transactivation reporter, mRNA readout
Chain of Hepatocyte nuclear factor 4-alpha (Homo sapiens) (P41235 whole entry, looked up): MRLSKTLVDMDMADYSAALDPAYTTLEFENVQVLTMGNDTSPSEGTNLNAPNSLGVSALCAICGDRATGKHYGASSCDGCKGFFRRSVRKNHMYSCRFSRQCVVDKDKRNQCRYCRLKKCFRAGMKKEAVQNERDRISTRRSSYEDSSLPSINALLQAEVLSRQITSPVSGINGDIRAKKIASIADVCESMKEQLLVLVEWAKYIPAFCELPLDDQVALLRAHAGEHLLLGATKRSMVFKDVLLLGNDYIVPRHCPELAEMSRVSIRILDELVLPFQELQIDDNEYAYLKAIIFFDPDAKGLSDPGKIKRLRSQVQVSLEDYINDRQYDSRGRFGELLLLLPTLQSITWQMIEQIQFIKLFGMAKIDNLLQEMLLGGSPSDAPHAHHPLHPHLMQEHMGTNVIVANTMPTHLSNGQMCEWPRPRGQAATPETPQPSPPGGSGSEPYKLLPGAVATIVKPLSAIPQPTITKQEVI
In short: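 Transfected HepG2 reporter cells are dosed for 24 h; reporter RNA is reverse-transcribed, amplified, fluorescently labelled and HpaI-digested before CE sizing. Positive-direction fit against DMSO.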

[19] = target: Nuclear receptor subfamily 4 group A member 2 (Homo sapiens) (UniProt P43354); experiment: ATG_NURR1_TRANS: Attagene TRANS-FACTORIAL HepG2 Assay for human Nuclear Receptor Related Protein 1 (NURR1) (AID 2282985); details: HepG2 Attagene TRANS reporter, mRNA readout
In short: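 Cells: HepG2, transiently transfected. Exposure: 24 h. Detection: fluorescence of labelled RT-PCR products separated by capillary electrophoresis; upward fit versus DMSO.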

[20] = target: Androgen receptor (Homo sapiens) (UniProt P10275); experiment: ATG_AR_TRANS: Attagene TRANS-FACTORIAL HepG2 Assay for human Androgen Receptor (AR) (AID 2282973); details: HepG2 Attagene TRANS-FACTORIAL AR reporter transcription
In short: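 HepG2 cells transiently transfected with multiplexed GAL4-UAS reporter units and chimeric NR-Gal4 fusion; 24 h compound exposure. Reporter mRNA measured by RT-PCR, 6-FAM labelling, HpaI digestion and capillary electrophoresis; gain-of-signal fitted relative to DMSO baseline.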

Measured: AC50

c1ccc2c(c1)sc1ccccc12
active: [5] 63.7 µM
not listed: [16] | [17] | [18] | [19] | [20]
inactive: all other assays above

CCOc1ccc(C(C)(C)COCc2cccc(Oc3ccccc3)c2)cc1
inactive: [1] | [2] | [4] | [5] | [7] | [8] | [9] | [10] | [14] | [15]
active: [3] 5.77 µM

CC(C)Nc1ccc(Nc2ccccc2)cc1
active: [3] 3.68 µM | [5] 8.77 µM
not listed: [12] | [13] | [14] | [20]
inactive: all other assays above

COC(=O)C(F)(F)C(F)(F)OC(F)(C(F)(F)F)C(F)(F)OC(F)=C(F)F (stereo unspecified)
active: [2] 87.4 µM | [3] 18.3 µM | [5] 30.3 µM and 13.7 µM
inactive: [1] | [2] | [3] | [4] | [5] | [6] | [7] | [20] | [8] | [16] | [17] | [9] | [10] | [11] | [12] | [18] | [13] | [14] | [15]

ClC(Cl)c1ccccc1
not listed: [5] | [10] | [13] | [18] | [19] | [20]
inactive: all other assays above

O=NN1CCCC1
not listed: [6] | [10] | [13] | [17] | [19] | [20]
inactive: all other assays above

N#Cc1cc([N+](=O)[O-])ccc1N
not listed: [8] | [11] | [17] | [18] | [20]
inactive: all other assays above

Clc1ccc(Oc2ccccc2)cc1
active: [5] 41.7 µM
not listed: [6] | [8] | [11] | [16] | [17] | [18]
inactive: all other assays above
